# Inconclusive results are not listed. Entries that show only a call come without a potency. Active and inactive are the calls of the source. Unless noted, calls follow the shape of the dose curve; as a rule, active = well fitted curve in the direction sought with a large enough effect; inconclusive = small, poorly fitted or top-dose-only effect, or another doubt; inactive = no such curve, though single readings can be large; an effect the other way counts as inactive or inconclusive.
# Experiments:
# [1] = molecular target: Glucagon-like peptide 1 receptor (Homo sapiens) (UniProt P43220); test: qHTS of GLP-1 Receptor Agonists: LOPAC Validation (AID 624148);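 also: higher luminescence signal means agonism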
# Method in brief: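 HEK293 cells stably co-expressing a cAMP-responsive luciferase reporter and a hypersensitive GLP-1R were plated 12 h at 37 °C and exposed to compounds for 4-6 hr at 37 °C, 5% CO2. Luminescence was read 12 min after adding detection reagent.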
# [2] = qHTS of Nrf2 Activators: LOPAC Validation (AID 624149)
# Method in brief: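 Following overnight seeding in 5% FBS OPTI-MEM, AREc32_Fluc cells receive compounds for a 24 hr incubation at 37 deg C with 5% CO2. Steady-Glo is added, and after 30 min at RT luminescence is recorded.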
# [3] = HTS Assay for Allosteric Antagonists of the Human D2 Dopamine Receptor: Hit Validation in HTRF (AID 624455);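 also: stable D1 dopamine receptor cell line scored for blocking the D1 response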
# Method in brief: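 Validation of hits used D1 receptor stably expressed in cells with HTRF detection of response inhibition; origin screen measured calcium flux following EC80 dopamine in a force-coupled, inducible Hek293 Trex D2 cell line.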
# [4] = Cytotoxicity counterscreen for NFkB agonists and antagonists (AID 624476);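 also: cells exposed to compound for 48 hours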
# [5] = qHTS Assay for Identification of Small Molecule Agonists for NFkB Signaling Pathway. (AID 624478);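 also: compounds tested together with TNF alpha at its EC50 of 10 pM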
# Method in brief: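 Assay medium contained 0.5% FBS and 10 mM HEPES pH 7.3. Compounds were added together with TNF alpha (10 pM final), incubated 5 h at 37 C, and the beta-lactamase signal was measured fluorometrically.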
# [6] = qHTS Assay for Identification of Small Molecule Antagonists for NFkB Signaling Pathway. (AID 624479; calls by dose curve;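 also: pathway stimulated with TNF alpha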)
# [7] = Cell Proliferation Assay against the TMD8 Cell Line (AID 651645); details: TMD8 DLBCL cell line proliferation/viability; at 46.1 µM (top of the series) unless noted;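 also: cells exposed to compound for 48 h before reading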
# Method in brief: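 Viability by CellTiter-Glo after 48 h compound exposure of 500 log-phase TMD8 cells per well (RPMI, 5% FBS). Percent activity scaled between DMSO (100%) and 9.2 uM final bortezomib (0%).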
# [8] = Cell Proliferation Assay against the HBL1 Cell Line (AID 651646); details: HBL1 DLBCL cells; at 46.1 µM (top of the series) unless noted;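 also: cells exposed to compound for 48 h before reading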
# Method in brief: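 After a 48 h incubation of 500 HBL1 cells/well in phenol red-free RPMI plus 5% FBS, relative luciferase units from CellTiter-Glo gave percent activity against DMSO and 9.2 uM bortezomib (final) controls.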
# [9] = Cell Proliferation Assay against the TMD8 Cell Line (Caspase readout at 16 hrs) (AID 651712); also: potency is read from the fitted curve at half-maximal effect
# Method in brief: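 16 h, 37 °C, TMD8 (500 cells/well), RPMI/5% FBS no phenol red; Caspase-Glo 3/7, 15 min RT, luminescence; %act: DMSO 0, bortezomib 9.2 uM final 100.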
# [10] = Cell Proliferation Assay against the TMD8 Cell Line (Caspase readout at 8 hrs) (AID 651713); also: potency is read from the fitted curve at half-maximal effect
# Description: One class of targeted therapeutics showing early clinical success in killing of ABC DLBCL lines are small molecule inhibitors of the Bruton tyrosine kinase (BTK) 11. Thus, we chose to investigate what additional compounds, if any, would synergize with the BTK inhibitor Ibrutinib (PCI-32765).
# Prior to any combination assays, using an NCATS developed oncology compound library called the Mechanism of Interrogation Plate (MIPE), two well studied ABC DLBCL lines (TMD8 and HBL1) were screened using a cell viability assay (CellTiterGlo) and a 12-point titration series for each single agent. These initial experiments offered insight into the concentration range that offered the best coverage of activity and non-activity to assure relevant data is generated. In addition to the viability signature associated with this library, we examined the apoptotic response of each agent versus the TMD8 line as judged by caspase 3/7 activation. Activity was assayed at both 8 and 16 hour time-points to gain an appreciation of which agents induced an apoptotic response in a reasonable timeframe from a therapeutic exposure perspective. MIPE was also assayed for single agent viability in a human mesenchymal stem cell (hMSC) line as a surrogate of each library members potential therapeutic index.
# The combination plates were then generated by choosing 20 of the best compounds from this single agent screen and plated in the presence of the BTK inhibitor. The first analysis was carried out using 6x6 dose response blocks for each of the 20 compounds. […] In addition to the cell viability assay, the parallel caspase 3/7 activation and viability in hMSC assays were carried out in the 10x10 format.
# A total of 500 log growing TMD8 cells are seeded per well in 5 uL of a RPMI with glutamine (or Glutamax), without phenol red plus 5% FBS and 1X Pen/Strep into 1536 -solid white high base tissue culture treated Greiner One Bio Plates (789173-F) using a multidrop combi dispenser and a small sterile cassette. Compounds and controls totaling 23nL per well (negative control DMSO and positive control 9.2 uM Bortezomib-final) are immediately added to the plates using a 1536 head pin tool from Kalypsys. The plates are then covered with stainless steel gasket lids from Kalypsys and incubated for either 8 hours at 37C under 95% relative humidity with 5% CO2. […] The plates are then spun at 1000 rpms to remove bubbles and incubated for 15 minutes at room temperature before read on a ViewLux using a luminescent filter with a 10 second exposure. The relative luciferase units are used to calculated percent activity using DMSO as 0% and Bortezomib as 100%.
# Glucagon-like peptide 1 receptor (Homo sapiens), sequence (P43220 whole entry, looked up): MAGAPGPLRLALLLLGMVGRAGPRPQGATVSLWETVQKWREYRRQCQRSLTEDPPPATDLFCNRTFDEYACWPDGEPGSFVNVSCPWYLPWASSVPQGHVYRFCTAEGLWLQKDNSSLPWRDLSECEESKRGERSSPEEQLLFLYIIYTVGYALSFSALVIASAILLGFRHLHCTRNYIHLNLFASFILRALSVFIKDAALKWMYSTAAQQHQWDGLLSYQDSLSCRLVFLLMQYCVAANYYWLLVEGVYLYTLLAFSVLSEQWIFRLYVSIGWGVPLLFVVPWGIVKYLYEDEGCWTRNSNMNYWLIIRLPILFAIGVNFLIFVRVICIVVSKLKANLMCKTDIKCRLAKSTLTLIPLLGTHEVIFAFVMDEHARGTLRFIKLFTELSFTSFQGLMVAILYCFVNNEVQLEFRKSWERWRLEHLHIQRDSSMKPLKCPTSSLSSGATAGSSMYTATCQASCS
smiles,measurement,setting,value
CN(C)CCC=C1c2ccccc2CCc2ccccc21,outcome,[1],inactive
same,outcome,[2],inactive
same,outcome,[3],inactive
CC(=O)O[C@@]12CO[C@@H]1C[C@H](O)[C@@]1(C)C(=O)[C@H](O)C3=C(C)[C@@H](OC(=O)[C@H](O)[C@@H](NC(=O)OC(C)(C)C)c4ccccc4)C[C@@](O)([C@@H](OC(=O)c4ccccc4)[C@H]21)C3(C)C,outcome,[4],inactive
same,outcome,[5],inactive
same,outcome,[6],inactive
same,viability (% of control),[7],32.1%
same,"viability, percent of control",[8],69%
same,Potency,[9],37.2 µM (active)
same,Potency,[10],inactive
NC1CCN(c2cccc(Cl)n2)CC1,outcome,[1],inactive
same,outcome,[2],inactive
same,outcome,[3],inactive
C=Cc1c(C)c2cc3[nH]c(cc4nc(cc5nc(cc1[nH]2)C(C)=C5CCC(=O)O)C(CCC(=O)O)=C4C)c(C)c3C=C,outcome,[1],inactive
same,outcome,[2],inactive
same,outcome,[3],inactive
Oc1cn2c(n1)Nc1ccc(Cl)c(Cl)c1C2,viability (% of control),[7],87.9%
same,"viability, percent of control",[8],58.4%
same,Potency,[9],inactive
same,Potency,[10],inactive
C[C@](N)(Cc1ccc(O)cc1)C(=O)O,outcome,[1],inactive
same,outcome,[2],inactive
same,outcome,[3],inactive
CNCC(O)c1ccc(O)c(O)c1 (centres undefined),outcome,[2],inactive
CNCCCC1c2ccccc2C=Cc2ccccc21,outcome,[1],inactive
same,outcome,[2],inactive
same,outcome,[3],inactive
CN(C)CCCN1c2ccccc2CCc2ccccc21,outcome,[3],inactive
C[C@]12C[C@H](O)[C@H]3[C@@H](CCC4=CC(=O)CC[C@@]43C)[C@@H]1CC[C@@H]2C(=O)CO,outcome,[1],inactive
same,outcome,[2],inactive
same,outcome,[3],inactive
CSc1ccc2c(c1)C(N1CCN(C)CC1)Cc1ccccc1S2 (centres undefined),outcome,[1],inactive
same,outcome,[2],inactive
same,outcome,[3],inactive
NC(=O)c1ncn([C@@H]2O[C@H](CO)[C@@H](O)[C@H]2O)c1N,outcome,[4],inactive
same,outcome,[5],inactive
same,outcome,[6],inactive
same,viability (% of control),[7],128%
same,"viability, percent of control",[8],159%
same,Potency,[9],inactive
same,Potency,[10],inactive
CC1=C(CC(=O)O)c2cc(F)ccc2/C1=C\c1ccc(S(C)=O)cc1 (centres undefined),outcome,[1],inactive
same,outcome,[2],inactive
same,outcome,[3],inactive
Nc1ncnc2c1ncn2[C@@H]1O[C@H](CO)[C@@H](O)[C@H]1O,outcome,[1],inactive
same,outcome,[2],inactive
same,outcome,[3],inactive
CNC(=O)Oc1ccc2c(c1)[C@]1(C)CCN(C)[C@@H]1N2C,outcome,[1],inactive
same,outcome,[2],inactive
same,outcome,[3],inactive
CCN(CC)CCOC(=O)C1(C2CCCCC2)CCCCC1,outcome,[1],inactive
same,outcome,[2],inactive
same,outcome,[3],inactive
CCN(CC)C(C)CN1c2ccccc2Sc2ccccc21 (centres undefined),outcome,[1],inactive
same,outcome,[2],inactive
same,outcome,[3],inactive
COc1ccc(Cl)cc1C(=O)NCCc1ccc(S(=O)(=O)NC(=O)NC2CCCCC2)cc1,outcome,[1],inactive
same,outcome,[2],inactive
same,outcome,[3],inactive
CC(C)NC[C@H](O)c1ccc(O)c(O)c1,outcome,[2],inactive
OCc1cc(C(O)CNCCCCCCOCCCCc2ccccc2)ccc1O (centres undefined),outcome,[1],inactive
same,outcome,[2],inactive
same,outcome,[3],inactive
O=C1Nc2ccc(Cl)cc2[C@@](C#CC2CC2)(C(F)(F)F)O1,viability (% of control),[7],3.1% [at 92.2 µM]
same,"viability, percent of control",[8],2.9% [at 92.2 µM]
same,Potency,[10],17.1 µM (active)
CCCCCCCCCCCCCCCC(=O)NCCO,outcome,[1],inactive
same,outcome,[2],inactive
same,outcome,[3],inactive
N=c1c[n+](N2CCOCC2)[n-]o1,outcome,[1],inactive
same,outcome,[2],inactive
same,outcome,[3],inactive
CCN(CC)CCNC(=O)c1cc(Cl)c(N)cc1OC,outcome,[1],inactive
same,outcome,[2],inactive
same,outcome,[3],inactive
CC(CN(C)C)CN1c2ccccc2CCc2ccccc21 (centres undefined),outcome,[1],inactive
same,outcome,[2],inactive
same,outcome,[3],inactive
Cc1cc(N)c2ccccc2[n+]1CCCCCCCCCC[n+]1c(C)cc(N)c2ccccc21,outcome,[1],inactive
same,outcome,[2],inactive
same,outcome,[3],inactive
O=C1N=C(O)CN1/N=C/c1ccc(-c2ccc([N+](=O)[O-])cc2)o1,outcome,[1],inactive
same,outcome,[2],inactive
same,outcome,[3],inactive

# — PubChem BioAssay (NCATS)
